HIF activator: HIF pathway transcriptional activation; U2OS HRE-luciferase reporter, luminescence; normalized: DMSO 0%, desferrioxamine 100%; activation, % at 7.5 µM (by protocol); actives 0.32% (n = 300,000); AID 1910;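 active means mean activation of at least 10% of the iron chelator positive control signal, with at least half of replicates also reaching 10%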
PolyA inhibitor: blocks polyadenylation in yeast reporter cells; S. cerevisiae SKY197-pL101 polyadenylation reporter, beta-gal luminescence; efflux-impaired pdr1/pdr3 knockout yeast; score 100 = 6 SD above DMSO; activity score, % at 12 µM; actives 0.02% (n = 300,000); AID 1875;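 active means lowest replicate activity score at least 50, where 100 means six control SD above control mean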;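 further: yeast exposed to compound for 9 h at 30 °C; higher score means more reporter readthrough which indicates perturbed polyadenylation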
p-CIP stab down: compounds decreasing mouse p/CIP protein stability; Q05BA5; F442A p/CIP-EGFP cells, EGFP fluorescence, 16 h; decrease of EGFP signal, % at 10 µM; actives 0.01% (n = 290,000); AID 1984;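 active means EGFP signal decrease of at least 30% at 10 µM or well 3 SD below plate mean, unless failing retest; inactive means the rest, including hits failing retest or dose response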
AHR act: activators of human aryl hydrocarbon receptor; P35869; AHR-responsive luciferase reporter cells, luminescence; activation, % at 5 µM; actives 2.5% (n = 320,000); AID 2796; in the data active means activation above about 47%;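 further: 0% = vehicle wells and 100% = reference agonist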
Target sequence (P35869 whole entry, looked up): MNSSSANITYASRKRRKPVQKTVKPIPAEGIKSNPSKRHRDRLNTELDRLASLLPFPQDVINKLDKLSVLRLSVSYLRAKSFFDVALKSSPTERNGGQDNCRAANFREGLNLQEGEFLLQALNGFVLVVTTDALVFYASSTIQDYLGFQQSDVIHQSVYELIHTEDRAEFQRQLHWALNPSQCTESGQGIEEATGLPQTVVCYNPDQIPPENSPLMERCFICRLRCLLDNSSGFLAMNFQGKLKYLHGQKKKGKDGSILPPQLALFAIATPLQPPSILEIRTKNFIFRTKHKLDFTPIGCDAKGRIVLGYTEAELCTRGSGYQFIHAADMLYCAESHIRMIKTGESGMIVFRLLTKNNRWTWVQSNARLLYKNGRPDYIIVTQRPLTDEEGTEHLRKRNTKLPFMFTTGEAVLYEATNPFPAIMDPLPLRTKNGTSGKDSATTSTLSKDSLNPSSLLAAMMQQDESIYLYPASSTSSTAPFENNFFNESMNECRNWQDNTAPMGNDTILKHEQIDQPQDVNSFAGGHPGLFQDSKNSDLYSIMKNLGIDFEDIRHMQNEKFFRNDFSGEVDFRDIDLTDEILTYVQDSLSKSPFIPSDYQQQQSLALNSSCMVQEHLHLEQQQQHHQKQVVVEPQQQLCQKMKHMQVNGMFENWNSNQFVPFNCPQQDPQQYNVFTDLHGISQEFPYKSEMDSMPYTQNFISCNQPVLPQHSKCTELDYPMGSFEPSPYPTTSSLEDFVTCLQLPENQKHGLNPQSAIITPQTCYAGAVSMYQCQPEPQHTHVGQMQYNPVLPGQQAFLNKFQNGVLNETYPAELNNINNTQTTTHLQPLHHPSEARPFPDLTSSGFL
Platelet DG rel: modulates dense granule release in human platelets. human platelet-rich plasma, SFLLRN dense granule ATP release, luminescence. inhibition, %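 (compounds screened at 7.5 µM in platelet-rich plasma)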. actives 0.22% (n = 300,000). AID 1663;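 active means mean replicate score, as percent of positive control, at or above 50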
* marks the source's active call; other numbers are inactive results; ? = inconclusive; nt = not tested or not shown. In the library only some 2.8% were active in any assay of this set; here they are far more common.

SMILES	HIF activator	PolyA inhibitor	p-CIP stab down	AHR act	Platelet DG rel
c1ccc(Nc2ccc3c4c(cccc24)CC3)cc1	0	-32	-10	6	-5
COc1cc([C@@H]2c3cc4c(cc3[C@@H](NC3CCN(Cc5ccccc5)CC3)[C@H]3COC(=O)[C@H]23)OCO4)cc(OC)c1O	15*	15	-20	nt	-1
COc1cc(-c2noc(-c3ccccc3C(=O)NCc3ccco3)n2)cc(OC)c1OC	0	-11	-6	3	10
Cn1cc(/C=N/NC(=O)c2cccc([N+](=O)[O-])c2)c2ccccc21	0	7	12	69*	0
COc1ccc2nc(NC(=O)c3ccccc3[N+](=O)[O-])sc2c1	4	-13	-4	4	3
COc1c2c(nc3occc13)C(CC=C(C)C)(OC)C(O)CC2 (stereo unspecified)	-43	10	-3	65*	0
CCOC(=O)Cn1nc(C)cc1NC(=O)c1cccnc1	0	0	-3	4	2
CC1CC(=O)NN=C1c1ccc(N(C)C)c([N+](=O)[O-])c1 (stereo unspecified)	0	4	-3	-1	82*
Cc1cccc(Nc2ncnc(N)c2[N+](=O)[O-])n1	0	-7	3	0	-3
Cc1cccc(CC(=O)NCC(=O)NCc2cc(=O)n(C)c(=O)n2C)c1	-1	6	3	1	3
CN(C)/C=C/C(=O)c1cnc(-c2ccccc2Cl)s1	0	18	-10	57*	6
COc1cc(C2Oc3ccccc3C=C2[N+](=O)[O-])cc(OC)c1OC (stereo unspecified)	nt	nt	1	nt	nt
O=C(OCc1nnc(-c2ccc([N+](=O)[O-])cc2)o1)C1CCN(C(=O)c2ccc(F)cc2)CC1	nt	nt	nt	2	nt
CCC(=O)NC(=S)Nc1ccc(OC)cc1OC	1	9	5	70*	8
COC(=O)C1CCN(S(=O)(=O)CCNC(=O)c2ccc(F)cc2)CC1	1	13	nt	1	3
C/C(CCC(C)C)=N\NC(=S)NCc1ccccc1	-1	-18	3	9	0
CCOC(=O)Cn1c2ccccc2c2nc3ccccc3nc21	1	-11	-70	16	-4
Cc1ccc(/C=C(\C#N)c2nc3ccccc3[nH]2)s1	1	3	-14	93*	-18
COc1ccnc(CSC(N)=Nc2cccc(C(F)(F)F)c2)c1	0	5	3	55*	-21
O=C(CSc1nc2ncc(Cl)cc2[nH]1)c1c[nH]c2ccccc12	0	0	0	60*	-3
Cc1nn(Cc2ccccc2)c(Cl)c1/C=N/NC(=O)c1cccnc1	0	10	4	52*	-3
COc1cc(OC)c(OC)cc1/C=N/Nc1nc2ccccc2[nH]1	0	1	3	54*	18
CCOc1ccc(C2c3[nH]c4ccccc4c3CCN2C(=O)Cn2cncn2)cc1 (stereo unspecified)	-1	-6	-2	68*	-6
COc1ccc(C(CNC(=O)C(=O)NC2CCCC2)N2CCN(C)CC2)cc1 (stereo unspecified)	0	-6	nt	7	2
CCN(c1ccccc1)S(=O)(=O)c1ccc(C(=O)NCC(=O)Nc2ccc(F)c(F)c2F)cc1	nt	nt	nt	0	nt
SMILES	HIF activator	PolyA inhibitor	p-CIP stab down	AHR act	Platelet DG rel
C/C(=N\Nc1ncc(Cl)cc1Cl)c1ccc2c(c1)OCO2	1	-24	0	30	13
Cc1ccc2c(c1)-c1cc(C)nn1C(c1ccc3c(c1)OCO3)N2 (stereo unspecified)	1	-11	5	94*	5
O=c1[nH]c(CSc2nc3ccccc3s2)nc2ccccc12	2	-7	-17	66*	-2
CCC(=O)Nc1ccc(-c2nn3c(C)nnc3s2)cc1C	1	6	-12	54*	2
COc1ccc(NC(=O)c2nc3nc(C)cc(C(F)F)n3n2)cc1OC	0	8	2	8	68*
O=C(OCCN1C(=O)c2cccc3c(N4CCOCC4)ccc(c23)C1=O)c1ccc(Cl)cc1	12*	-16	-34	1	-4
O=C(NCCN1CCN(Cc2ccccc2Cl)CC1)Nc1ccccc1	0	-19	-16	-1	6
CCNC(=O)COc1cccc(C(=O)NCc2ccccc2)c1	75*	-10	-10	3	26
CCn1cc(Br)c(C(=O)Nc2ccc(Cl)c(Cl)c2)n1	3	-6	-15	77*	5
O=C(Nc1ccc2c(c1)OCCO2)C1CCCN(S(=O)(=O)c2cccs2)C1 (stereo unspecified)	1	-9	-4	12	-3
COc1ccc(N2COC3c4cccc5cccc(c45)C32)cc1 (stereo unspecified)	0	3	-8	30	0
CCCOc1ccc(-c2c(C(=O)N/N=C(\C)c3cccnc3)nnn2-c2nonc2N)cc1	-1	-3	-20	56*	-6
Cc1cc(N/C=C\c2nnnn2-c2ccccc2)no1	1	-3	4	69*	3
Cc1cc(Cl)ccc1Oc1nc(-c2ccc(F)cc2)ccc1C#N	-1	2	-10	9	-6
COc1ccc(C(=O)NCCc2nc3cc([N+](=O)[O-])ccc3n2C)cc1	26*	-6	-6	38	-2
O=C(c1ccc(F)cc1)c1cc2ccc(O)cc2oc1=O	3	13	-1	0	73*
CSc1ccc(C2c3[nH]c4ccccc4c3CCN2C(=O)c2cc(C)n(C)n2)cc1 (stereo unspecified)	5	-5	-7	49*	2
COc1ccc(-c2cc(-c3cc(F)ccc3O)[nH]n2)cc1OC	nt	-8	-7	50*	4
Brc1ccc(N=NNc2ccccc2)cc1	2	3	1	58*	-3
CC(=O)c1cccc(N=Nc2c(C)[nH]c3ccccc23)c1	1	-25	-18	64*	4
CC(C)C(=O)Nc1ccc(C(=O)Nc2ccc(Br)cc2F)cc1	2	10	10	-7	-3
CCN1CCCC1CN(Cc1cc2ccc(C)cc2[nH]c1=O)C(=S)Nc1cccc(OC)c1 (stereo unspecified)	0	-15	-2	59*	-1
CCn1cnc2sc(C(=O)Nc3ccccc3OC)c(C)c2c1=O	0	-18	-6	68*	2
CNC(=O)/C(C#N)=C/c1c(N2CCN(c3ccccc3)CC2)nc2c(C)cccn2c1=O	-1	1	-1	49*	2
CCSc1nc2c(c(=O)[nH]1)C(c1ccncc1)C(C(=O)OC)=C(C)N2 (stereo unspecified)	0	13	-11	15	7
SMILES	HIF activator	PolyA inhibitor	p-CIP stab down	AHR act	Platelet DG rel
O=C(Cn1nc(-c2ccccc2)c2ccccc2c1=O)NCCO	3	-6	-11	-1	-2
Cc1ccccc1NC(=O)CSc1nnc(C)c2ccccc12	1	-30	4	-5	-1
CCOC(=O)C1CCN(C=Nc2cc(C)on2)CC1	1	3	-1	-1	57*
c1ccc(-c2noc(-c3cccc4ccccc34)n2)cc1	2	-10	-3	51*	9
COc1ccccc1N1CCN(C(=O)c2ccc(COc3cccc4c3OC(C)(C)C4)cc2)CC1	0	-9	nt	2	-13
CN(c1ccc(C(=O)Nc2ccc3c(c2)OCO3)cc1)S(C)(=O)=O	3	1	-3	19	83*
CCOC(=O)c1ccc(OCCOc2ccccc2C)cc1	1	-5	-4	8	-6
CCOC(=O)CCS(=O)(=O)c1nc(-c2ccccc2)cc(C(F)(F)F)n1	10*	-8	-9	-3	?
CCOc1ccccc1OCCN1CCC(Cc2ccccc2)CC1	-1	0	-8	-1	15

Screening data: PubChem BioAssay, several laboratories
